PubChem BioAssay AID540256 (National Center for Advancing Translational Sciences (NCATS), 2011)
The campaign covered roughly 300,000 compounds. About 3,700 (1.2%) were called active. Another 20% or so got no clear call; they are omitted. Calls follow the shape of the full dose curve; tested in HEK293 cells. Shown is part of a subset that was picked to be rich in actives. Where a call stands in place of a potency, no number is given.

test: qHTS for Inhibitors of binding or entry into cells for Lassa Virus; details: Lassa virus pseudotype entry inhibition, cell reporter; series mostly up to 37.9 µM; also: nearly all actives have a fitted effect of over 50% in size
Potency is read from the fitted curve at half-maximal effect.

| Compound | Potency |
| --- | --- |
| O=C(COC(=O)c1ccc2c(c1)OCCO2)NCc1ccccc1Cl | inactive |
| CCN(CC)S(=O)(=O)c1ccc2[nH]cc(C(=O)NCCc3ccccc3)c(=O)c2c1 | 0.224 µM (active) |
| COC(=O)c1ccc(OC(=O)c2cnccn2)cc1 | inactive |
| CCn1c(/C=C/c2ccc([N+](=O)[O-])o2)nc2ccccc2c1=O | 3.66 µM (active) |
| COc1ccc(C(CCN(Cc2ccc(OC)c(OC)c2)C(=O)CCl)c2ccccc2)cc1 (stereo unspecified) | 10 µM (active) |
| COc1ccc(CCN(C)CCN2C(=O)c3ccccc3C2=O)cc1OC | inactive |
| COc1ccc(CN2CCN(C(=O)CCC(=O)Nc3nnc(C(C)C)s3)CC2)cc1F | inactive |
| COc1cc(C(=O)Nn2c(CC(C)C)nc3ccccc3c2=O)cc(OC)c1OC | inactive |
| Cc1ccc(NC2CCCN(C(=O)CCc3cn[nH]c3)C2)cc1C (stereo unspecified) | inactive |
| O=C(c1c(Cl)nc2sccn12)N1CCCc2ccccc21 | inactive |
| COc1ccc(C(=O)NCCc2ccc(S(N)(=O)=O)cc2)cc1OC | inactive |
| CCCCOc1ccc(-c2nnc(-c3ccco3)o2)cc1 | inactive |
| Cc1ccc(CSCC(=O)N(C)CC(=O)Nc2cccc(F)c2)cc1 | inactive |
| CCN(c1ccccc1)S(=O)(=O)c1ccc(NC(=O)C(C)(C)C)cc1 | 14.6 µM (active) |
| Cc1cc(C)c(S(=O)(=O)NCC(c2ccc3c(c2)OCO3)N2CCOCC2)c(C)c1 (stereo unspecified) | inactive |
| O=C(c1ccccc1)C(Cn1cncn1)C(Sc1ccccc1)c1ccccc1 (stereo unspecified) | 22.4 µM (active) |
| CCOc1ccc(Br)cc1S(=O)(=O)Nc1ccc(S(=O)(=O)Nc2cc(C)on2)cc1 | inactive |
| COc1ccccc1CNS(=O)(=O)c1cc(C(=O)NCc2ccccn2)c(Cl)cc1Cl | inactive |
| COc1ccc(N2CCN(S(=O)(=O)c3cc4c5c(c3)C(C)C(=O)N5CCC4)CC2)cc1 (stereo unspecified) | inactive |
| O=C(CN1CCN(c2ccccn2)CC1)N1CCc2ccccc21 | inactive |
| Cc1c(C)c(C)c(S(=O)(=O)N2CCC3(CC2)OCCO3)c(C)c1C | inactive |
| CC(=O)c1cccc(OCC(=O)OCC(=O)Nc2cc(S(=O)(=O)N3CCCCC3)ccc2C)c1 | inactive |
| CCCC=Cc1ccc(CN2C(C(C)C)C(=O)N(Cc3cn(CC4CCCCC4)nn3)CCS2(=O)=O)cc1 (stereo unspecified) | 25 µM (active) |
| CC(NC(=O)c1ccccc1)C(=O)OCC(=O)Nc1cccc(S(=O)(=O)N2CCCC2)c1 (stereo unspecified) | inactive |
| CC/C(C)=N/Nc1nc2sc3c(c2c(=O)[nH]1)CC(C)(C)OC3 | 5.01 µM (active) |
| Cc1cc(=O)[nH]c(N/N=C/c2c(C)nn(-c3ccccc3Cl)c2Cl)n1 | 11.2 µM (active) |

| Compound | Potency |
| --- | --- |
| CCc1ccc2nc(N(CCCN(C)C)C(=O)c3ccc4c(c3)OCCO4)sc2c1 | inactive |
| CCCn1nc(C(=O)OCc2nc(N)nc(Nc3ccccc3C)n2)c2ccccc2c1=O | inactive |
| COc1cc(C(=O)CCc2ccc3c(c2)OCO3)cc(OC)c1OC | inactive |
| CCOc1ccccc1NC(=S)C(=C([O-])c1ccc2c(c1)OCCO2)[n+]1ccc(CC)cc1 | inactive |
| COc1cc2c(cc1O)[C@H](Cc1ccc(Oc3cc(C[C@@H]4NCCc5cc(OC)c(O)cc54)ccc3O)cc1)NCC2 | inactive |
| Cn1c(=O)[nH]c2c(c(C(=O)O)nn2C)c1=O | inactive |
| O=C(CCc1ccccc1Cl)Nc1ccc(S(=O)(=O)Nc2nccs2)cc1 | inactive |
| C/C(=C\C(=O)c1ccc(Br)cc1)N1CCCCC1 | inactive |
| CCOc1ccc(N(Cc2ccccc2)C(=O)c2nc(S(C)(=O)=O)ncc2Cl)cc1 | 2.51 µM (active) |
| CC(=O)/C(=N\Nc1ccc(Cl)cc1Cl)Sc1cccc2cccnc12 | 11.2 µM (active) |
| Cc1ccccc1NC(=S)N(CCCN1CCOCC1)Cc1cccs1 | inactive |
| CSc1ncc(C(=O)Nc2ccc(C)cc2C)c(C)n1 | inactive |
| CS(=O)(=O)N(CC(=O)N1CCc2ccccc2C1)c1ccc(Br)cc1 | inactive |
| COc1ccccc1CNC(=O)C(=O)NCC(c1ccco1)S(=O)(=O)c1ccc(F)cc1 (stereo unspecified) | inactive |
| O=C(Nc1ccccc1)Oc1cccc2cccnc12 | inactive |
| CC1Cc2ccccc2N1S(=O)(=O)c1cccc(C(=O)OCC(=O)N2CCOCC2)c1 (stereo unspecified) | inactive |
| O=C(Nc1ccccc1Cl)/C(Cl)=C(\Cl)S(=O)c1ccccc1 (stereo unspecified) | 8.91 µM (active) |
| COc1ccc(CCN2C(=O)c3[nH]nc(-c4ccccc4O)c3C2c2ccc(C)cc2)cc1OC (stereo unspecified) | 10 µM (active) |
| COc1ccc(N=C2C=CC(=O)O2)cc1 | inactive |
| COc1ccc(-c2csc(NC(=O)CCCc3cccs3)n2)cc1 | inactive |
| Cc1ccc(NC(=S)NC(=O)c2ccc(-c3ccccc3)cc2)cc1 | inactive |
| CNC(=S)N1CCN(c2ccccn2)CC1 | inactive |
| CCc1ccc(/C=N/NC(=O)c2ccc(OC3CCCC3)cc2)s1 | 2 µM (active) |
| O=C(CN1CCSc2ccccc21)N1CCN(c2ccccc2)CC1 | inactive |
| CSCCC(NS(=O)(=O)c1ccccc1F)C(=O)N1CC=C(c2ccccc2)CC1 (stereo unspecified) | inactive |
| CC(=O)Oc1cccc(N2C(=O)C3CC=C(Cl)CC3C2=O)c1 (stereo unspecified) | inactive |

| Compound | Potency |
| --- | --- |
| CCOc1cc(N2CCOCC2)c(OCC)cc1NC(=O)COc1cccc(Cl)c1 | inactive |
| CC(C)c1ccc(NC(=O)c2ccc(Cn3nc(N4CCN(c5ccccc5)CC4)ccc3=O)o2)cc1 | inactive |
| O=C1NCC(Nc2ccccc2)C(=O)N1 (stereo unspecified) | inactive |
| CCOC(=O)CN(Cc1ccc(OC)c(OC)c1)S(=O)(=O)c1ccc(OC)cc1 | inactive |
| NC(=S)N/N=C/c1ccc([N+](=O)[O-])cc1 | inactive |
| CC(=O)CSc1nc(CCc2ccccc2)c(C#N)c(=O)[nH]1 | inactive |
| COc1ccc(CC(=O)Nc2nc(-c3ccc(F)c(F)c3)cs2)cc1OC | 11.2 µM (active) |
| CN(C)S(=O)(=O)c1cccc(NC(=O)COC(=O)/C=C/c2cccs2)c1 | inactive |
| O=C(NCCc1ccco1)c1ccc(OCc2cn3ccccc3n2)cc1 | inactive |
| O=C1/C(=C\c2ccc([N+](=O)[O-])cc2)CS(=O)(=O)C/C1=C/c1ccc([N+](=O)[O-])cc1 | 3.55 µM (active) |
| CCCOc1ccc(C(=O)NCCc2ccccc2)cc1 | 2.51 µM (active) |
| O=C1/C(=C\c2ccc(O)cc2)CCC1CNc1ccc(Cl)cc1 (stereo unspecified) | inactive |
| Cc1ccc(/C=N/NC(=O)C2=NNC(c3ccccc3)(c3ccccc3)C2)c(O)c1 | 14.1 µM (active) |
| COc1ccc(C(=O)Nc2cccc(/C=C(/CCC(=O)O)c3nc4ccccc4s3)c2)cc1 | inactive |
| CCCOc1ccc(C(=O)CCC(=O)OC(C)C(=O)Nc2ccc(NC(C)=O)cc2)cc1 (stereo unspecified) | inactive |
| CCCCOc1ccc(C(=O)NN2CCN(C)CC2)cc1 | inactive |
| CN(C)S(=O)(=O)c1cccc(NC(=O)COC(=O)c2cc(=O)[nH]c(=O)[nH]2)c1 | inactive |
| CC(C)CN1CC(C)C(=O)N(c2ccccc2)C1=S (stereo unspecified) | inactive |
| CCN(CC)S(=O)(=O)c1ccc(N2CCOCC2)c(NC(=O)C2CSC3(C)CCC(=O)N23)c1 (stereo unspecified) | inactive |
| O=C(c1ccc(F)cc1)c1c[nH]c(C(=O)NCc2cccnc2)c1 | inactive |
| OC(COc1ccccc1)CN1CCN(c2cccc(Cl)c2)CC1 (stereo unspecified) | inactive |
| COc1cc(NC(=O)c2ccc(-c3csc(C)n3)cc2)c(OC)cc1Cl | inactive |
| CN(c1ccccc1)S(=O)(=O)c1cccc(C(=O)NNC(=O)c2ccncc2)c1 | inactive |
| Cc1c[n+]([O-])ccc1[N+](=O)[O-] | inactive |
| C[C@]12CCC(=O)C=C1C=CC1C2CC[C@@]2(C)C1CC[C@@]21CCC(=O)O1 (stereo partly specified) | inactive |
| c1ccc2c(c1)[I+]c1ccccc1-2 | 0.259 µM (active) |

| Compound | Potency |
| --- | --- |
| CC1(C(=O)N/N=C/c2cc3c(cc2Br)OCO3)CC1(Br)Br (stereo unspecified) | inactive |
| CCOc1ccc(/C=C(/C#N)c2nnc(N3CCOCC3)n2-c2ccccc2)cc1OC | inactive |
| COc1ccc(NC(=O)Nc2ccc3nsnc3c2)cc1 | inactive |
| O=C(Nc1nncs1)c1ccccc1NS(=O)(=O)c1cccs1 | inactive |
| NC(=S)NN=C1CCCC(C(F)(F)F)C1 (stereo unspecified) | inactive |
| Cc1nnc(SCC(=O)N2CCc3ccccc3C2)s1 | inactive |
| NC(=O)Cc1nc2scc(-c3ccc(Cl)cc3)c2c(=O)[nH]1 | inactive |
| O=C(COC(=O)C1CCCO1)Nc1nc(-c2ccc(F)cc2)cs1 (stereo unspecified) | inactive |
| O=C(O)c1cnn2c(C(F)(F)F)cc(-c3ccccc3)nc12 | inactive |
| C(=N\Nc1ccc2ccccc2n1)/c1ccc2c(c1)OCO2 | 2.24 µM (active) |
| O=C(N/N=C/c1ccc(O)c2ccccc12)c1cccnc1 | inactive |
| Cc1ccc(Oc2ccc(N)cc2)cc1 | inactive |
| CCOc1cc(C(C(=O)NCC2CCCO2)N(C(=O)Cn2nnc3ccccc32)c2cccc(OC)c2)ccc1O (stereo unspecified) | inactive |
| C/C(=N\NC(=O)Cc1ccc(F)cc1)c1ccc(F)cc1 | inactive |
| O=C(COC(=O)c1n[nH]c2ccccc12)Nc1ccccc1Br | inactive |
| O=C(Nc1ncccc1O)c1ccc(C(=O)c2ccccc2)cc1 | inactive |
| Nc1c(-c2ccccc2)nnn1Cc1ccccc1 | inactive |
| CC(=O)N/C(=C/c1ccc(Cl)cc1)C(=O)NCCc1c[nH]c2ccccc12 | inactive |
| Cc1ccc2c(c1)C1CN(C)CCC1N2S(=O)(=O)c1cccc(F)c1 (stereo unspecified) | inactive |
| COc1ccc(CCNC(=O)C(Sc2ccccn2)c2ccccc2)cc1OC (stereo unspecified) | inactive |
| Cc1ccccc1-c1nc2scc(CCNC(=O)C(=O)Nc3ccc(F)cc3F)n2n1 | inactive |
| COc1ccc(/C=C2/SC(=O)N(CCCCCC(=O)Nc3ccccc3C(=O)O)C2=S)cc1 | 11.2 µM (active) |
| CC(Nc1nc(C(F)(F)F)nc2ccccc12)c1cccs1 (stereo unspecified) | inactive |
